Screening data (PubChem)
Sampled rows, rich in hits. Any-hit rate of the full collection: about 2.4%.
M1 PAM parental = counter-screen for M1 PAMs: effect in parental CHO-K1 cells. ATP EC20, Fluo-8 calcium fluorescence; 0% at ATP EC20, 100% at ATP max. 360,000 compounds, 0.02% hits. activation, % at 3 µM;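 active = activation above the run cutoff, the mean activation of all test compounds plus 3 SD, cut at about 40% in these data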;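 also: peak over basal fluorescence ratio in a 140 s read after ATP addition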
CHO-K1 Ca antag = nonselective inhibitor or artifact in parental CHO-K1 cells. ATP-induced calcium, Fluo-8 fluorescence. inhibition, % at 3 µM. 360,000 compounds, 0.6% hits;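 active = inhibition above a per-plate cutoff, the plate's mean sample inhibition plus 3 SD, cut at about 24% in these data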;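 also: 0% = DMSO plus EC80 ATP and 100% = DMSO alone without ATP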
M1 antag = antagonists of human M1 muscarinic receptor; P11229; CHO-K1 hM1, Fluo-8 calcium fluorescence, ACh EC80 antagonist; 360,000 compounds, 1.3% hits; AID 588852; inhibition, % at 3 µM;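 active = percent inhibition above its own plate's cutoff, namely the mean of that plate's compound wells plus 3 SD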;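 also: peak over basal fluorescence ratio during 140 s after agonist addition; 0% = ACh EC80 plus DMSO and 100% = DMSO alone without agonist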
Target sequence (P11229 whole entry, looked up): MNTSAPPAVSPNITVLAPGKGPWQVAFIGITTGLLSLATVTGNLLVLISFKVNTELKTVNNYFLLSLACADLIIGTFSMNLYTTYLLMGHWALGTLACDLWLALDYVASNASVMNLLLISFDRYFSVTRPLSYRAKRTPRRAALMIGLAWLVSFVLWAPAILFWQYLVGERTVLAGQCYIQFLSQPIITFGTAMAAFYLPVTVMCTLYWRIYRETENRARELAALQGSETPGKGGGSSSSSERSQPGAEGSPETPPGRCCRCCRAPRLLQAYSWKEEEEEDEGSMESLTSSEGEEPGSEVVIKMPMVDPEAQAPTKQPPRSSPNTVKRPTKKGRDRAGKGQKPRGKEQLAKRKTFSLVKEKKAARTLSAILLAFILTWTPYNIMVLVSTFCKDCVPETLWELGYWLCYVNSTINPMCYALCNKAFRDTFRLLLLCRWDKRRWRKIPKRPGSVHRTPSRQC
CHRM1 agonist = agonists of human M1 muscarinic receptor | AID 588814 | activation, % at 3 µM | 360,000 compounds, 0.33% hits | CHO-K1 hM1, Fluo-8 calcium fluorescence, agonist mode; 0% DMSO, 100% acetylcholine EC100 | P11229;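 active = activation above the run's mean compound activation plus 3 SD, cut at about 16% in these data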;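 also: peak over basal fluorescence ratio within a 140 s kinetic read after compound addition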
CHO-K1 Ca ag = counter-screen for M1 agonists: effect in parental CHO-K1 cells; 360,000 compounds, 0.48% hits; activation, % at 3 µM; Fluo-8 calcium fluorescence; scaled to maximal ATP response, vehicle zero; in the data active = activation above about 15%;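 also: untransfected CHO-K1 host cells lacking M1 receptor as counterscreen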
CHRM1 PAM = positive allosteric modulators of human M1 muscarinic receptor | P11229 | CHO-K1 hM1, Fluo-8 calcium fluorescence, ACh EC20; 0% = ACh EC20, 100% = maximal ACh | activation, % at 3 µM | 360,000 compounds, 0.088% hits; in the data active = activation above about 19%, passing the limit was not always enough
* = called active by the depositor.

SMILES | M1 PAM parental | CHO-K1 Ca antag | M1 antag | CHRM1 agonist | CHO-K1 Ca ag | CHRM1 PAM
CN1CCN(CCCNc2c(C=O)c(=O)[nH]c3ccccc23)CC1 | 22 | -12 | -17 | -7 | 2 | 7
CCN(CC)c1cc2c(c3c1ccn3C)C1CCC2C1 (configuration not stated) | 0 | 25* | 23 | -9 | 0 | -11
CCOC(=O)/C=C1\SCC(=O)N1CC(=O)NC(C)C | 8 | -1 | -14 | -2 | 0 | 1
O=C(CN1C(=O)CCC1=O)Nc1nc2c(F)cc(F)cc2s1 | 3 | 4 | 4 | 0 | 5 | -9
COc1ccc(C(=O)NC(C(=O)OCC(=O)Nc2sccc2C(N)=O)C(C)C)cc1 (configuration not stated) | -13 | 1 | 11 | 2 | 7 | -1
CCN(CC(=O)Nc1c(F)cccc1F)C(=O)CCc1nc2cc(S(=O)(=O)N3CCOCC3)ccc2n1C | 14 | -3 | -11 | -7 | 2 | 5
Cc1ccc(S(=O)(=O)Nc2cccc(C(=O)NCC(c3ccco3)N(C)C)c2)cc1F (configuration not stated) | 12 | -6 | 43* | -7 | 2 | -25
CN(C)CCNc1ncnc2oc(-c3ccccc3)c(-c3ccccc3)c12 | 9 | 8 | 10 | -7 | 16* | -7
O=C(Nc1ccccc1Cl)NC1CCCCCCC1 | -10 | 7 | 8 | 13 | 23* | -4
COc1ccc(O)c(C(=O)c2coc(=N)c(C(=O)Nc3ccc(SC(F)F)cc3)c2)c1 | -5 | 9 | 30 | 0 | 17* | -13
CN(C)c1ccc(-c2csc(C(C)(O)c3ccccc3)n2)cc1 (configuration not stated) | 14 | -7 | 10 | -4 | 5 | -13
CC(=O)OCC(=O)[C@@]1(O)CC[C@H]2[C@@H]3CCC4=CC(=O)C=C[C@]4(C)[C@@]3(Cl)[C@@H](Cl)C[C@@]21C | 22 | -16 | -21 | 37* | 0 | -14
Cc1ccc(C(=O)NNC(=O)c2cccc(C)c2)cc1 | 12 | -3 | -11 | -2 | 0 | 7
CC(C)NC(=O)C(Sc1ccccc1)c1ccccc1 (configuration not stated) | -8 | 24* | 0 | -2 | 0 | 6
CCOC(=O)N1CCC(NC(=O)C2CCN(C(=O)c3cc4oc(C)cc4n3Cc3c(F)cccc3Cl)CC2)CC1 | 20 | -17 | -7 | 32* | 1 | 11
CCOC(=O)C1=C(O)CSC1=Nc1ccccc1 | 1 | 8 | -7 | -2 | -1 | 8
CCOC(=O)c1[nH]c2ccc(Br)cc2c1NC(=O)CCN1CCC(C)CC1 | 24 | -13 | 32* | -2 | 2 | -14
CN(CCCN1CCCCC1)C(=O)c1cc(COc2ccc(F)cc2F)on1 | 5 | -5 | 38* | -7 | 0 | -21
COc1ccc(-c2c[n+](CC(=O)OC3CC(C)CCC3C(C)C)c3n2CCC3)cc1 (configuration not stated) | 7 | 2 | 91* | -6 | 1 | -22
Cc1cccc(N(C)c2ncnc3onc(-c4ccc(F)cc4)c23)c1C | -3 | -16 | -4 | -10 | -1 | 4
O=C(NCCc1ccc(F)cc1)c1cccc2c1C(=O)c1ccc(N3CCC(Cc4ccccc4)CC3)cc1S2(=O)=O | 19 | -7 | -4 | 20* | 1 | 0
O=C1NC(Cc2ccccc2)c2nc3cc(F)c(F)cc3c(=O)n2-c2cc3ccccc3cc21 (configuration not stated) | -6 | 7 | 11 | -5 | 1 | 0
COCCNC(=O)CCC1CCN(Cc2ccc(-c3ccccc3)cc2)CC1 | -6 | 12 | 99* | -9 | 0 | -28
Cc1ccc(OC(=O)CCNC(=O)c2ccccc2Cl)c(Br)c1 | 7 | -14 | -20 | -1 | 1 | 15
CCOc1ccc(S(=O)(=O)Nc2nc3ccccc3nc2-n2ccc(=NC(=O)c3ccccc3C)cc2)cc1 | -4 | 25* | 26 | 21* | 24* | -9
CCOC(=O)C1CCCN(Cc2ccc(O)c(OC)c2)C1 (configuration not stated) | 8 | -8 | 1 | 23* | 0 | 0
CC(=O)NCCNc1nc(NCc2cccs2)nc2ccsc12 | -2 | -6 | -25 | -3 | 5 | -1
OCc1nc2ccccc2n1Cc1ccc(Cl)cc1 | -4 | 5 | 5 | -4 | 2 | -5
